# Screening data as filed in PubChem.
# Tau fluor cs: counter-screen for tau fibril formation inhibitors; tau K18 P301L Alexa594 fluorescence, heparin fibrillization; Potency, µM (series often up to 57.7 µM); 280,000 tested, 0.93% active; note: nearly all actives have a fitted effect of over 55% in size
#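 Human tau K18 P301L (15 uM unlabeled, 0.24 uM Alexa 594-labeled) in 100 mM sodium acetate pH 7 with 20 uM heparin, 6 hr at 37 C. ThT 30 uM added, 1 hr ambient; Alexa 594 FP and total fluorescence read at 555/632 nm.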
# Tau fibril FP: inhibitors of human tau fibril formation; P10636; K18 P301L tau heparin fibrillization, Alexa594 FP, 6 h; Potency, µM (titrated, usually from 57.7 µM), actives largely listed as inhibitors; 280,000 tested, 0.39% active; note: nearly all actives have a fitted effect of over 55% in size
# Target sequence (P10636 561-689 P618L limits assumed): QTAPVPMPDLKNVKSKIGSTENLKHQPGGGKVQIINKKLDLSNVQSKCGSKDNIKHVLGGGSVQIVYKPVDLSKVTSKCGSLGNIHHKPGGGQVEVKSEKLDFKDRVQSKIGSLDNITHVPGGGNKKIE
#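 Recombinant K18 P301L […], labeled with Alexa 594 at 0.24 uM over 15 uM unlabeled; heparin inducer 20 uM final; 37 C, 6 hr; FP endpoint.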
# Tau fibril ThT: tau fibrillization inhibition (ThT binding). P10636. recombinant tau K18 P301L (four-repeat tau fragment), heparin-induced fibrillization, ThT fluorescence. Potency, µM (top dose mostly 57.4 µM), hits mostly inhibitors. 270,000 tested, 2.1% active. AID 1460; note: nearly all actives have a fitted effect of over 55% in size
#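 K18 P301L tau (15 uM + 0.24 uM Alexa 594-tagged), heparin 20 uM, NaOAc pH 7, 6 h 37 C; ThT 30 uM, 1 h RT, ex 450/em 510 nm.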
# HPGD inh: inhibitors of human 15-hydroxyprostaglandin dehydrogenase (HPGD) | P15428 | purified HPGD, NADH fluorescence kinetic, PGE2 substrate | Potency, µM, most hits filed as inhibitors | 150,000 tested, 4.3% active; active = well fitted inhibition curve with a large enough effect, not every such curve was filed as active; inconclusive = small, poorly fitted or top-dose-only effect, or another doubt; inactive = no such curve, though single readings can be large or run the other way
#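 20 nM HPGD preincubated 15 min at room temperature with compound in 50 mM Tris-HCl pH 8, 0.01% Tween 20. Started with 1 mM NAD+ and 30 uM prostaglandin E2; NADH fluorescence (360/450 nm) read 5 times over 30-s intervals, last minus first.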
# JMJD2E inh: inhibitors of human JMJD2E histone demethylase; B2RXH2; JMJD2E catalytic domain, FDH-coupled NADH fluorescence (FDH is formaldehyde dehydrogenase); Potency, µM (highest dose often 57.1 µM), usual class: inhibitors; 230,000 tested, 1.6% active; active = well fitted inhibition curve with a large enough effect, not every such curve was filed as active; inconclusive = small, poorly fitted or top-dose-only effect, or another doubt; inactive = no such curve, though single readings can be large or run the other way; note: nearly all actives have a fitted effect of over 50% in size
# Target sequence (B2RXH2 1-337 limits assumed): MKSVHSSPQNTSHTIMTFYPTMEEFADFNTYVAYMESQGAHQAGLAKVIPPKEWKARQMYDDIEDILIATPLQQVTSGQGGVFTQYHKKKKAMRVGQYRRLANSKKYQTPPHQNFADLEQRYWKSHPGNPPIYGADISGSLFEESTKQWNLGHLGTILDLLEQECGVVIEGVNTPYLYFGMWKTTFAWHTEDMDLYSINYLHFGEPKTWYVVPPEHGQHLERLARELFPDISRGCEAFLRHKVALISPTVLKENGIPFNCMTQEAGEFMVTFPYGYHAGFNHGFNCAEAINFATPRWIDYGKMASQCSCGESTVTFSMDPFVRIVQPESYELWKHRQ
# ALDH1A1 inh: blocks purified human ALDH1A1 activity; 220,000 tested, 7.3% active; Purified ALDH1A1, NADH fluorescence, propionaldehyde substrate; P00352; Potency, µM (doses to about 75.3 µM), usual class: inhibitors; AID 1030; active = well fitted inhibition curve with a large enough effect, not every such curve was filed as active; inconclusive = small, poorly fitted or top-dose-only effect, or another doubt; inactive = no such curve, though single readings can be large or run the other way
# A number is an active result; – = inactive; ? = inconclusive; · = not tested or not shown; ! = not confirmed by another sample; [ ] = another dose, or the depositor's remark. Shown are actives, neighbours in structure and some others; about 9.9% of the full set was active somewhere. Unless noted, calls come from the whole dose curve; as a rule, active = well fitted curve in the direction sought with a large enough effect; inconclusive = small, poorly fitted or top-dose-only effect, or another doubt; inactive = no such curve, though single readings can be large; an effect the other way counts as inactive or inconclusive.
SMILES,Tau fluor cs,Tau fibril FP,Tau fibril ThT,HPGD inh,JMJD2E inh,ALDH1A1 inh
Cc1ccc(NC(=O)CN2C(=O)CC(c3ccc(C)c(C)c3)=Nc3ccccc32)cc1,–,?,–,·,·,·
CCOC(=O)CNC(=O)CSc1ncnc2c1cnn2-c1ccccc1,–,–,–,–,–,–
O=C(CSC1=NC(=O)C(Cc2ccccc2)C(=O)N1)Nc1ncc(Br)cc1Br (stereo not given),–,–,?,·,–,39.8µM
CCCCC(=O)Nc1ccc(OCc2cc(=O)n3ccc(C)cc3n2)cc1,–,–,–,·,·,·
NS(=O)(=O)c1cccc(NC(=O)COC(=O)C2(c3cccc(F)c3)CCCC2)c1,–,–,–,–,–,?
O=C(c1ccccc1)c1ccc2n1CC[C@H]2C(=O)O,·,·,·,–,–,–
NCCSCCC(=O)O,·,·,·,–,·,–[13.5 µM]
COC(=O)c1nn2c(C(F)(F)F)cc(-c3ccc(Br)o3)nc2c1Br,–,–,?,–,–,14µM
O=C(O)CSc1ncnc2scc(-c3ccccc3)c12,–,–,–,·,–,·
CC(C)CCSc1nc(N2CCOCC2)c2c(c1C#N)CC(C)(C)OC2,–,–,?,·,–,–
CCOc1ccc(S(=O)(=O)Nc2ccc3c(c2)N(C(C)=O)CCC3)cc1,–,–,–,·,·,·
CCOc1ccc(-c2n[nH]c(C)c2Oc2ccccc2OC)c(O)c1,?,–,–,–,–,–
O=C(NC1CCCCCC1)c1ccc2c(=O)n3c(nc2c1)CCCCC3,–,–,–,–,–,10µM
COc1ccc(CNc2oc(-c3cccc4ccccc34)nc2C#N)cc1,8.9µM[quencher],–,–,?,?,?
CSc1nc2nc3c(cn2n1)C(=O)CC(c1ccccc1)C3 (stereo not given),–,–,–,–,–,?
CO[C@H]1COC(=O)[C@H](C)COC(=O)[C@@H](Cc2ccccc2)NC(=O)C/C=C\[C@H]1C,–[11.6 µM],–[11.6 µM],–[11.5 µM],·,·,–[13.5 µM]
Cc1ccc(CCNC(=O)CCSCc2ccccc2F)cc1,–,–,–,·,·,·
Cc1nc2ncnn2c(N2CCCC(C(=O)Nc3ccc4c(c3)CCC4)C2)c1C (stereo not given),–,–,–,28.2µM,?,?
O=C(CN1CCc2ccccc21)NC(=O)NCc1ccccc1,–,–,–,·,–,7.1µM
CCOC(=O)c1cccc(NC(=O)CCC(=O)N2CC(C)Oc3ccc(C)cc32)c1 (stereo not given),–,–,–,·,·,·
O=C(Cc1ccc(Br)cc1)Nc1ccc(S(=O)(=O)NCC2CCCO2)cc1 (stereo not given),?,–,–,·,–,–
CC(C)(C)c1[nH]c2ccccc2c1/C=N/O,–,–,–,2µM,–,–
O=c1[nH][nH]c(=S)n1C1CCCCC1,–,?,32µM,·,2.8µM,1.3µM
CCCOC(=O)c1ccc(Oc2cn[nH]c2-c2ccc(OCC(=O)NN)cc2O)cc1,28.2µM[quencher],–,–,·,?,·
COc1cc([N+](=O)[O-])cc(/C=N/NC(=O)CSc2ccccn2)c1O,–,–,·,·,20µM,·
SMILES,Tau fluor cs,Tau fibril FP,Tau fibril ThT,HPGD inh,JMJD2E inh,ALDH1A1 inh
Cc1[nH]nc(-c2ccc(O)cc2O)c1Oc1ccccc1,14.1µM[quencher],–,–,·,–,–
COc1ccccc1-c1cncnc1N1CCN(C)CC1,·,·,·,·,·,–
Cc1cccc2nc(CSc3nc4ccc([N+](=O)[O-])cc4[nH]3)c(Br)n12,?,?,?,?,–,25.1µM
COc1cccc2sc(NN)nc12,28µM[quencher],?,?,·,?,–
COc1ccc(-c2cc(C(F)(F)F)n3nc(C(=O)O)c(Cl)c3n2)cc1OC,–,–,?,·,·,·
CC(C)C[C@H](NC(=O)c1[nH]cnc1C(=O)Nc1ccc(Cl)cc1)C(=O)OC(C)(C)C,–,11µM,–,·,?,·
O=C(CN1C(=O)COc2ccc(S(=O)(=O)N3CCCCCC3)cc21)Nc1cccc(Cl)c1,?,?,–,·,·,·
